Results on 10 compounds are retold here after PubChem BioAssay (NCATS).

Inconclusive results are not listed. Active and inactive are the calls of the source. Unless noted, the call rests on the fitted dose curve; in most records, active means well fitted inhibition curve with a large enough effect; inconclusive means small, poorly fitted or top-dose-only effect; inactive means flat fitted curve, though single readings scatter.

Assay [1] is described as follows: qHTS drug screen for cell cycle checkpoint inhibitors in PARPi-resistant BRCA-mutant ovarian cancer cell lines. (AID 1963452; calls by dose curve). The conditions noted are these: PEO1/OlaR viability, CellTiter-Glo luminescence, 96 h, stronger effect = lower value. The essentials:
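PEO1, PEO4 and PEO1/OlaR ovarian cancer cells, 600 per well, exposed 96 h at 37C to a dilution series. Viability read by CellTiter-Glo luminescence, normalized to DMSO and empty wells; activity summarized as Z-AUC.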

Assay [2] in a line: qHTS for identification of novel therapeutic agents for treatment of microphthalmiaassociated transcription factor (MiT) renal cell carcinoma (RCC) (AID 1963991). The note with it: CellTiter-Glo, 48 h, stronger effect = lower value. The essentials:
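Three TFE3-fusion RCC cell lines (UOK109, UOK124, UOK145), 500 cells/well, were exposed to the 1912-compound MIPE 4.0 library for 48 hours at 37 C. Viability was read by CellTiter-Glo luminescence, normalised to DMSO (100%) and empty wells (0%), with 11-concentration curve fits.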

A short description of assay [3]: qHTS profiling for inhibitors of Plasmodium falciparum proliferation (AID 504749). Further: nearly all actives have a fitted effect of over 60% in size. Further: potency means the concentration at half of the fitted maximal effect.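 On activity, negative = inhibition: 0% = DMSO vehicle and full inhibition = artemisinin control.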 The conditions noted are these: P. falciparum in erythrocytes, SYBR Green DNA, 72 h. The essentials:
(§1)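 SYBR Green fluorescence of parasite DNA, read after lysis and overnight dark incubation, measured growth over 72 h in erythrocyte culture at 0.3% parasitemia and 2.5% hematocrit. Data normalised to DMSO and 0.29 uM artemisinin, with plate-drift correction.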

The subject of the next assay is 3D7. The assay is described as above. The conditions noted are these: P. falciparum in erythrocytes, SYBR Green DNA, 72 h; series mostly up to 28.7 µM. The essentials: as §1
The next assay has as its system 7G8. The assay is described as above. The note with it: P. falciparum in erythrocytes, SYBR Green DNA, 72 h; series mostly up to 28.7 µM. The essentials:
as §1

In a further assay the test system is AA1029. The assay is described as above. The note with it: P. falciparum in erythrocytes, SYBR Green DNA, 72 h; series mostly up to 28.7 µM. The essentials: as §1
The test system of a further assay is AS120. The description is as above. The conditions noted are these: P. falciparum in erythrocytes, SYBR Green DNA, 72 h; series mostly up to 28.7 µM. The essentials: as §1
Where [4] appears, read: measured here: PEO1 parental Z-AUC.
Where [5] appears, read: TFE3-RCC UOK109 viability, measured here: UOK109 Z-AUC.
Where [6] appears, read: TFE3-RCC viability, measured here: UOK124 Z-AUC.
[7] abbreviates: TFE3-RCC viability, measured here: UOK145 Z-AUC.
[8] abbreviates: at 28.7 µM (top of the series), parasite line A.
Setting [9] is: at 28.7 µM (top of the series), parasite line B.
The mark [10] stands for this setting: at 12.8 µM (top of the series), parasite line A.
The mark [11] stands for this setting: at 12.8 µM (top of the series), parasite line B.

Take `NS(=O)(=O)c1cc2c(cc1Cl)NCNS2(=O)=O`: the results for the Z-AUC in assay [1], in assay [1] (setting [4]) and in assay [1] (measured here: PEO4 Z-AUC) were 1.17 (inactive), 1.34 and 1.57, respectively. For the same compound, the figures for the z-score in assay [2] (setting [5]), in assay [2] (setting [6]) and in assay [2] (setting [7]) were 0.106, 0.843 and 0.437, respectively. Moreover, the values for the activity, negative = inhibition in assay [3] (setting [8]) and in assay [3] (setting [9]) were 1.79% (inactive) and 14.1% (inactive), respectively. Moreover, the Potency result with 3D7, in the assay with 7G8, in the assay with AA1029 and in the assay with AS120 was “inactive” in each case.

Take `Clc1ccc2nsnc2c1NC1=NCCN1`: the Z-AUC was 1.68 (inactive) in assay [1], 1.11 in assay [1] (setting [4]) and 1.24 in assay [1] (measured here: PEO4 Z-AUC). Besides, the results for the activity, negative = inhibition in assay [3] (setting [8]) and in assay [3] (setting [9]) were 6.78% (inactive) and -11.1% (inactive), respectively. The Potency result in the assay with 3D7, in the assay with 7G8, with AA1029 and in the assay on AS120 was “inactive” throughout.

Consider `CC(C)(C)C(=O)Oc1ccc(S(=O)(=O)Nc2ccccc2C(=O)NCC(=O)O)cc1`, for which the results for the Z-AUC in assay [1], in assay [1] (setting [4]) and in assay [1] (measured here: PEO4 Z-AUC) were 1.22 (inactive), 0.948 and 1.16, respectively. Further, the z-score in assay [2] (setting [5]) came out at 0.584; in assay [2] (setting [6]) it was 0.0353; in assay [2] (setting [7]), 0.435. Further, the activity, negative = inhibition in assay [3] (setting [8]) was -0.829% (inactive); in assay [3] (setting [9]) it was 7.95% (inactive). The Potency result in the assay with 3D7, in the assay with 7G8, in the assay on AA1029 and in the assay with AS120 was “inactive” throughout.

Turning to `CN1CCC(=C2c3ccccc3C=Cc3ccccc32)CC1`, the Z-AUC in assay [1] was 0.372 (inactive); in assay [1] (setting [4]), 0.535; in assay [1] (measured here: PEO4 Z-AUC) it was 0.739. The activity, negative = inhibition in assay [3] (setting [8]) is 13.5% (inactive); in assay [3] (setting [9]), 3.94% (inactive). Also, the Potency entry in the assay with 3D7 and in the assay with AA1029 was “inactive” in each case.

For `CNCCCC12CCC(c3ccccc31)c1ccccc12`, the Z-AUC is -0.42 (inactive) in assay [1], 0.397 in assay [1] (setting [4]) and 0.261 in assay [1] (measured here: PEO4 Z-AUC). In addition, the activity, negative = inhibition in assay [3] (setting [8]) is 0.742% (inactive); in assay [3] (setting [9]) it was -2.12% (inactive). Moreover, the Potency entry in the assay on 3D7, in the assay with AA1029 and with AS120 was “inactive” each time. In the assay with 7G8, the Potency is 10 µM (active).

As to `CN1C(C(=O)Nc2ccccn2)=C(O)c2ccccc2S1(=O)=O`, the figures for the Z-AUC in assay [1], in assay [1] (setting [4]) and in assay [1] (measured here: PEO4 Z-AUC) were 0.47 (inactive), 0.178 and 0.354, respectively. The activity, negative = inhibition is -3.72% (inactive) in assay [3] (setting [10]) and -0.0614% (inactive) in assay [3] (setting [11]). For the same compound, the Potency entry in the assay on 3D7, in the assay on 7G8, with AA1029 and in the assay on AS120 was “inactive” in each case.

As for `Cc1cnc(C(=O)NCCc2ccc(S(=O)(=O)NC(=O)NC3CCCCC3)cc2)cn1`, the Z-AUC in assay [1] is 0.935 (inactive); in assay [1] (setting [4]), 0.686; in assay [1] (measured here: PEO4 Z-AUC) it was 0.444. Also, the activity, negative = inhibition in assay [3] (setting [8]) was 8.33% (inactive); in assay [3] (setting [9]), 4.07% (inactive). The Potency result in the assay on 3D7, with 7G8, with AA1029 and in the assay with AS120 was “inactive” throughout.

In the case of `Cc1cc(C(C)(C)C)cc(C)c1CC1=NCCN1`, the Z-AUC was 0.735 (inactive) in assay [1], 0.684 in assay [1] (setting [4]) and 0.966 in assay [1] (measured here: PEO4 Z-AUC). The values for the activity, negative = inhibition in assay [3] (setting [10]) and in assay [3] (setting [11]) were -3.52% (inactive) and -6.56% (inactive), respectively. Besides, the Potency result in the assay on 3D7, in the assay with 7G8, in the assay with AA1029 and in the assay on AS120 was “inactive” throughout.

Turning to `CS(=O)(=O)CCNCc1ccc(-c2ccc3ncnc(Nc4ccc(OCc5cccc(F)c5)c(Cl)c4)c3c2)o1`, the Z-AUC is 0.292 (inactive) in assay [1], 0.248 in assay [1] (setting [4]) and 0.473 in assay [1] (measured here: PEO4 Z-AUC). Moreover, the figures for the activity, negative = inhibition in assay [3] (setting [8]) and in assay [3] (setting [9]) were 6.38% (inactive) and -5.13% (inactive), respectively. Moreover, the Potency result in the assay on 3D7, in the assay on 7G8, with AA1029 and with AS120 was “inactive” throughout.

As to `O=c1c(-c2ccc(O)cc2)coc2cc(O)cc(O)c12`, the figures for the Z-AUC in assay [1], in assay [1] (setting [4]) and in assay [1] (measured here: PEO4 Z-AUC) were 0.848 (inactive), 0.793 and -0.435, respectively. Further, the activity, negative = inhibition is -2.63% (inactive) in assay [3] (setting [8]) and -14.6% (inactive) in assay [3] (setting [9]). Besides, the Potency entry with 3D7, in the assay on 7G8, in the assay on AA1029 and with AS120 was “inactive” each time.
